TDP1 cell CPT = DT40-hTDP1 cell growth loss with CPT | Potency, µM (top dose mostly 46.2 µM), hits mostly inhibitors | chicken DT40 Tdp1-/-;hTDP1 cells + 20 nM CPT, ATP luminescence, 48 h | 420,000 tested, 12% active; further: nearly all actives have a fitted effect of over 55% in size
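Chicken DT40 Tdp1-/- cells stably complemented with human TDP1 were seeded at 400 cells/well in medium containing 20 nM camptothecin, exposed to pin-transferred compounds, and grown at 37 °C for at least 48 hr. Viability was read as ATP luminescence.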
TDP1 cell noCPT = qHTS for Inhibitors of human tyrosyl-DNA phosphodiesterase 1 (TDP1): qHTS in cells in absence of CPT; DT40 Tdp1-/- hTDP1 cells, no CPT, ATP luminescence, 48 h; Potency, µM (doses to about 46.2 µM), most hits filed as inhibitors; 420,000 tested, 15% active; AID 686978, 2013; further: nearly all actives have a fitted effect of over 55% in size
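Camptothecin absent (DMSO only). Human TDP1-complemented DT40 knockout cells, 400 cells/well, 37 °C for minimum 48 hr; ATP measured via CellTiter-Glo, 30 min dark incubation, luminescence.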
IL1B secr inh = inhibitors of inflammasome signaling (IL-1 beta secretion); activity change, % at 57.5 µM; 360,000 tested, 4.7% active; THP-1 LPS/ATP IL-1B secretion, AlphaLISA, 16 h; active compounds read low; in the data active means activity change below about -50%; inconclusive means mostly about -30% to -49%
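Secreted IL-1B measured by AlphaLISA bead assay after 16 h compound exposure of THP-1 cells; compounds (final up to 57.5 uM) added 1 h before LPS (250 ng/mL) and ATP (1.25 mM) stimulation; lower signal means less secretion.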
D3 antag = blocks the human D3 dopamine receptor; 360,000 tested, 2.5% active; D3R cells, DiscoveRx beta-arrestin luminescence, antagonist mode; active compounds read low; max response, negative = inhibition, %; P35462; in the data active means max response below about -50%; inconclusive means no clear call, values can overlap the other calls
Target sequence (P35462 whole entry, looked up): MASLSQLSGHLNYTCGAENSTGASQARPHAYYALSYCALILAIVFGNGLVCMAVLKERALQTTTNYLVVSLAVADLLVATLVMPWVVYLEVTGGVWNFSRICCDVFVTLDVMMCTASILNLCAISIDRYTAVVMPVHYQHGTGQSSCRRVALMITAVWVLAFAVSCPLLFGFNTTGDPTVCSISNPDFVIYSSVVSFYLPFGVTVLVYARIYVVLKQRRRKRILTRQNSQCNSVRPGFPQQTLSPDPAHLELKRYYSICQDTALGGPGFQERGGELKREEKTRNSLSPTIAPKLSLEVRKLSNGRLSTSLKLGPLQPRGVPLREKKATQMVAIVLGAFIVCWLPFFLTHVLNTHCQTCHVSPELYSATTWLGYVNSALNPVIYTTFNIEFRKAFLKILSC
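Cells expressing the human receptor were seeded at 1500 cells/well, incubated overnight at 37 degrees C in 5% CO2, then exposed to library compounds with dopamine controls for 90 minutes at 37 degrees C before luminescent detection.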
ClpP mod = qHTS Assay for Activators of ClpP; Potency, µM (titrated, usually from 57.5 µM); ATP-dependent Clp protease proteolytic subunit (Bacillus subtilis (strain 168)), P80244; purified B. subtilis ClpP, FRET peptide cleavage, 20 min; 340,000 tested, 1.9% active; active means well fitted falling curve with a large enough effect; inconclusive means small, poorly fitted or top-dose-only effect; inactive means no such curve, though single readings can be large or run the other way; further: the source files actives as falling curves though it sought activators and does not explain the sign; nearly all actives have a fitted effect of over 65% in size
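ClpP 10 microg/mL final, pH 8 Tris/KCl buffer with BSA, glycerol, Tween-20; compound pinned in; FRET-FV substrate; RT 20 min; Ex320/Em430; ΔFRET vs ADEP 5.8 microM, DMSO, no enzyme.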
D3 ag = agonists of human D3 dopamine receptor; max activation, %; 410,000 tested, 0.58% active; D3R DiscoveRx beta-arrestin cells, luminescence, 90 min; in the data active means max activation above about 30%
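Agonist mode: compounds and dopamine controls were applied to plated cells for 90 min at 37 degrees C after an overnight attachment at 1500 cells/well. Luminescent read-out followed 30 - 60 minutes at room temperature with DiscoveRx detection reagent.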
Large screens that a line does not name were inactive. A selection: hits, their analogues and other compounds. The true share with any hit is near 21%. Unless noted, the call rests on the fitted dose curve; in most records, active means well fitted inhibition curve with a large enough effect; inconclusive means small, poorly fitted or top-dose-only effect; inactive means flat fitted curve, though single readings scatter.

Cn1c(CCN2CCCCC2)nc2cc(NS(=O)(=O)c3ccccc3)ccc21	TDP1 cell CPT inconclusive, TDP1 cell noCPT inconclusive, IL1B secr inh -50.0, ClpP mod 28.2µM
CCN1c2ccccc2NC2C1C(C(C)=O)C(=O)N2c1ccc(Cl)cc1 (stereo unspecified)	TDP1 cell CPT 21µM, TDP1 cell noCPT 16µM, D3 antag inconclusive
CCN(CC(=O)Nc1ccc(NC(C)=O)cc1)C(=O)c1ccc(NC2CC2)c([N+](=O)[O-])c1	TDP1 cell noCPT inconclusive
C=CCn1c(SCC(=O)NC2CCCC2)nnc1-c1cccnc1	none
CCc1noc(C)c1C(=O)OCC(=O)Nc1nc(-c2ccc(F)c(F)c2)cs1	TDP1 cell CPT inconclusive, TDP1 cell noCPT 15µM, IL1B secr inh -80
Cc1cc(N/N=C/c2ccncc2)c([N+](=O)[O-])cc1[N+](=O)[O-]	none (no result: ClpP mod)
CCn1c(CN2CCCCC2)nc2cc(NC(=O)COc3cc(C)ccc3C(C)C)ccc21	TDP1 cell CPT 18µM, TDP1 cell noCPT inconclusive (no result: IL1B secr inh, D3 antag)
Cc1ccc(S(=O)(=O)N2C[C@H]3n4c(=O)ccc(=O)n4C[C@H](OC(=O)NC4CC4)[C@@]3(O)C2)cc1	none
COCCNc1ccc2cc(S(=O)(=O)N3CCCCC3)ccc2n1	TDP1 cell noCPT inconclusive (no result: IL1B secr inh, D3 antag)
COc1cc(NC(=S)NC(C)(C)C)c(OC)cc1Cl	TDP1 cell CPT inconclusive
COc1ccc(C(=O)N2CCC3(CCN(C(=O)Nc4cccc(F)c4)CC3)CC2)cc1	TDP1 cell noCPT inconclusive (no result: IL1B secr inh, D3 antag, ClpP mod, D3 ag)
O=C(NC1CCCC1)c1cnn2c(C(F)(F)F)cc(-c3ccc4c(c3)OCO4)nc12	TDP1 cell CPT 7.31µM, TDP1 cell noCPT 16.4µM, D3 antag inconclusive
CCN1C(=O)c2ccccc2S(=O)c2ccc(C(=O)N3CCOCC3)cc21 (stereo unspecified)	none (no result: ClpP mod)
Cc1ccc(C)c(N2CCN(S(=O)(=O)c3cc(-c4cc(C)no4)ccc3C)CC2)c1	TDP1 cell CPT inconclusive, TDP1 cell noCPT 16µM (no result: IL1B secr inh, D3 antag)
Nc1ncnc(Nc2ccc(S(N)(=O)=O)cc2)n1	none
CCN(CC)c1ccc(NC2=C(Cl)C(=O)c3ccccc3C2=O)cc1	TDP1 cell CPT 10µM, TDP1 cell noCPT 13µM, IL1B secr inh -108, D3 antag -82
CCN1CCN(c2nc(C)c3c(n2)CCCC3=O)CC1	D3 antag inconclusive
Cn1c(CCN2CCCC2)nc2cc(NS(=O)(=O)c3ccc(F)cc3)ccc21	TDP1 cell CPT inconclusive, TDP1 cell noCPT inconclusive, IL1B secr inh -56.2
O=C(CSc1nc(O)c(Cc2ccccc2)c(=O)[nH]1)c1ccccc1	TDP1 cell CPT inconclusive, TDP1 cell noCPT 2.1µM (no result: ClpP mod)
Cc1noc(C)c1C(=O)N1CCC2(CC1)CCN(C(c1ccccc1)c1ccccc1)CC2	TDP1 cell noCPT inconclusive (no result: IL1B secr inh, D3 antag, ClpP mod, D3 ag)
COc1ccc(S(=O)(=O)N2CCc3ccccc32)cc1C(=O)Nc1ccc(C(N)=O)cc1	TDP1 cell CPT 23µM, TDP1 cell noCPT inconclusive
Cc1ccc(S(=O)(=O)N2CC3(O)CN(C(=O)OC(C)C)N(C(=O)OC(C)C)CC3(OC(=O)NCc3ccccc3)C2)cc1 (stereo unspecified)	TDP1 cell CPT inconclusive, TDP1 cell noCPT 21µM
CN1/C(=C/C=N/n2cnnc2)C(C)(C)c2ccccc21	TDP1 cell CPT 18.4µM, TDP1 cell noCPT 23.1µM
COCCNC(=O)CSCc1nc(-c2ccc(SC)cc2)oc1C	TDP1 cell noCPT inconclusive, ClpP mod 25µM
CN(Cc1ccccc1)C(=O)CCS(=O)(=O)c1ccc2c(c1)NC(=O)CS2	none
CCCCCCOc1ccc(N2C(=O)CC(N(CCc3ccc(S(N)(=O)=O)cc3)C(C)=O)C2=O)cc1 (stereo unspecified)	TDP1 cell noCPT inconclusive (no result: ClpP mod)
O=C1OCC2=C1C(c1ccc3c(c1)OCO3)Sc1ccccc1N2 (stereo unspecified)	TDP1 cell CPT 13µM, TDP1 cell noCPT 21µM
NC(=O)CC(NC(=O)c1ccc(Br)cc1)c1ccc(N2CCC(Cc3ccccc3)CC2)c([N+](=O)[O-])c1 (stereo unspecified)	TDP1 cell CPT 16µM
COc1cc(CNC(=O)c2cc(-c3ccc(OC)cc3C)n[nH]2)cc(OC)c1	TDP1 cell CPT inconclusive

Screening results (PubChem)
